Here are results for 33 compounds from PubChem BioAssay (NCATS).

Some of the results follow. A call without a number means that no potency is given here. Inconclusive results are not listed. The source made the active and inactive calls. Calls come from the whole dose curve; as a rule, active = well fitted cell-killing curve with a large enough effect; inconclusive = small, poorly fitted or top-dose-only effect, or effect the other way; inactive = flat fitted curve, though single readings scatter.
Potency is the fitted concentration of half-maximal effect.

This test in a line: Cell viability qHTS assay in S16 Pmp22-F2sN cells - Confirmatory screen (AID 1508641). The following applies: S16 Schwann cells viability, CellTiter-Glo ATP luminescence, 24 h; series mostly up to 57.5 µM. From the text: Assay Provider: Jim Inglese Ph.D. National Center for Advancing Translational Science, National Institutes of Health, Rockville, MD CMT is a heterogeneous group of neurological disorders that affect approximately 1 in 2,500 people. In particular, the most common form of CMT, CMT1A is genetically linked to the duplication of the PMP22 gene which leads to Schwann cell overexpression, thus manifesting itself as a typical case of dose-sensitive diseases. To identify small molecule compounds that can mediate the expression of PMP22 we developed a phenotypic assay screening strategy by utilizing genome editing techniques to construct Schwann cell lines containing novel reporter technology to monitor the transcriptional or translational regulation of PMP22. For high sensitivity we use a bioluminescent reporter system embedded in the 3' UTR of the PMP22 gene (S16(c9) Pmp22-F2sN) to identify compounds that inhibit gene expression. […] We can further discriminate the effect of all transcriptionally active molecules on PMP22 translation or stability with an assay that incorporates a short NLuc peptide (HiBiT) at the C-terminus of expressed PMP22 (S16(f8) PMP22-HiBiT) allowing alpha complementation and luminescence detection of membrane-associated PMP22 protein. These assays were screened against the NCATS Sytravon Library Collection. Miniaturization of these assays to 1536-well plate format for quantitative high throughput screening (qHTS) yielded rich data sets immediately from the qHTS assay (S16(c9) Pmp22-F2sN), when compared with data from a cell viability assay (Cell TiterGlo) to identify compounds that decreased the output signals through cellular toxicity to streamline the selection process of actives for subsequent characterization using the HiBiT assay (S16(f8) PMP22-HiBiT).
Cell viability assay in S16 Pmp22-F2sN cells PROTOCOL TABLE (format as described by Inglese J, Shamu CE and Guy RK. 2007) SEQUENCE No. (e.g., 1, 2, 3, etc.); PARAMETER (e.g., Cells, Incubation, Reagent, etc.); VALUE and DESCRIPTION. 1. Cells. Add 500-1,000 cells in 4 uL in growth media (DMEM High Glucose, No Phenol Red media + 10% heat-inactivated FBS + 1% Pen/Strep supplemented media) per well into Greiner 1536-well white/solid bottom high base, TC-treated plates. 2. Compounds. Library compounds and controls added at 23nL per well, transferred by Pin Tool. 3. Incubation. Incubate plates at 37C, 5% CO2, 95% RH for 24 h. 4. Reagent. Add 3uL CellTiter-Glo per well of Greiner 1536-well plates. 5. Incubation. Incubate plates at room temperature for 15 min., protect from light. 6. Detector. FLuc luminescence measured using CCD-based camera (Viewlux). NOTES (numbers refer to Sequence numbers above; values are from representative experiments) 6. Luminescence Read: Clear filter; Exposure = 1 sec, Gain = High, Speed = Slow, Binning = 2X REFERENCES: 1. Inglese J, Shamu CE and Guy RK, Reporting data from high throughput screening of small molecule libraries, Nature Chemical Biology, 2007, 3(8): 438-441. doi.org/10.1038/nchembio0807-438 2. Yasgar A, Shinn P, Jadhav A, Auld DS, Michael S, Zheng W, Austin CP, Inglese J and Simeonov A, Compound Management for Quantitative High-Throughput Screening. J. Assoc. Lab. Auto., 2008, 13: 79-89. doi: 10.1016/j.jala.2007.12.004
(Quantitative high-throughput screening tests each substance at several concentrations.)
Turning to `Cc1cccc(Nc2cc(C)nc(-n3nc(C)cc3C)n2)c1`, the Potency result is “inactive”.
On to `CCOC(=O)C1CCN(C(=O)CSc2c3c(nc4ccc(Cl)cc24)CCCC3)CC1`, for which the Potency result is “inactive”.
Consider `COc1ccc(C2Sc3ccccc3NC3=C2C(=O)c2ccccc23)c(OC)c1OC` (stereo not drawn), for which the Potency entry is “inactive”.
On to `O=C(c1ccc(C(F)(F)F)cc1)N1CCC(c2nc(-c3ccc(S(=O)(=O)N4CCCC4)cc3)no2)CC1`, for which the Potency result was “inactive”.
To `O=C(c1ccc2c(c1)N(Cc1ccc(F)cc1)C(=O)c1ccccc1S2(=O)=O)N1CCN(c2ccccn2)CC1` belongs “inactive”; to `Cc1ccc(C)n1-c1nnc(N2CCC(C(=O)NCc3ccccc3Cl)CC2)s1`, “inactive”.
To `CC(=O)N1CCCc2cc(S(=O)(=O)N3CCCC(C(=O)N4CCN(c5cccc(Cl)c5)CC4)C3)ccc21` (stereo not drawn) belongs 27.3 µM (active); to `Cc1nnc(SCC(=O)NCc2ccccc2Cl)c2nn(-c3ccccc3)c(C)c12`, “inactive”.
To `CCOC(=O)c1ccc(N2C(=O)c3n[nH]c(C)c3C2c2ccc(O)c(OC)c2)cc1` (stereo not drawn) belongs “inactive”; to `COc1ccc(CCNC(=O)c2cc(=O)c3c(C)cc(C)cc3o2)cc1OC`, “inactive”.
For `COc1cccc(NC(=O)CSC2=Nc3ccccc3C3=NC(CC(=O)NC4CCCCC4)C(=O)N23)c1` (stereo not drawn), the Potency result is “inactive”.
Regarding `COc1cccc(NC(=O)N(Cc2cn(C)c3ccccc23)C2CCCCCC2)c1`, the Potency entry was “inactive”.
On to `CCOC(=O)c1c(C)[nH]c(CCC(=O)NCCCN2CCN(c3cc(C)ccc3C)CC2)c1C`, for which the Potency is 30.6 µM (active).
With `Cc1ccc(OCCSc2nc3ccc(NC(=O)COc4ccc(C)cc4)cc3s2)cc1` the entry was “inactive”; with `Cc1ccc(Cn2c(C)c3cnn(CC(=O)NCc4ccccc4)c(=O)c3c2C)cc1`, “inactive”.
For the compound `CCOc1ccc(NC(=O)c2c(NC(=O)Cc3ccccc3)sc3c2CCC(C)C3)cc1` (stereo not drawn), the Potency entry was “inactive”.
With `CCCn1c(=N)c(C(=O)NCc2ccccc2)cc2c(=O)n3cccc(C)c3nc21` the entry was “inactive”; with `Cc1ccc(CCNC(=O)C2CCN(c3nnc(-n4cccc4CNc4ccc(C)cc4)s3)CC2)cc1`, “inactive”; with `CCC1=Nc2cc(C(=O)NCCCOC(C)C)ccc2Sc2ccc(C)cc21`, “inactive”.
Take `O=S(=O)(c1ccc(Cl)cc1)c1nnn2c1nc(NC1CCCC1)c1sccc12`: the Potency entry is “inactive”.
With `Cc1sc(C2C(C#N)=C(N)N(c3cccc(Cl)c3)C3=C2C(=O)CCC3)cc1CN1CCOCC1` (stereo not drawn) the entry was “inactive”; with `O=C(NCCCN1CCN(c2cccc(Cl)c2)CC1)c1nnc(Cc2ccc(F)cc2Cl)o1`, “inactive”.
To `COc1ccc(-c2onc(C)c2C)cc1S(=O)(=O)NCC1CCN(Cc2cccc(F)c2)CC1` belongs “inactive”.
With `Cc1ccc(NC(=O)c2nc(S(=O)(=O)Cc3cccc(C)c3)ncc2Cl)cc1` the figure was 30.6 µM (active); with `Cc1cc(OCC(=O)NCC2(N(C)C)CCCCC2)cc(C)c1Cl`, “inactive”.
Turning to `Cc1cc(F)ccc1NS(=O)(=O)c1ccc(-n2cccn2)cc1`, the Potency entry is “inactive”.
With `CCc1ccc(NC(=O)CN2CCSc3ccc(S(=O)(=O)N4CCCC4)cc32)cc1` the entry was “inactive”; with `COc1ccccc1Nc1c2c(nc3ccc(NC(=O)/C=C/c4cc(OC)c(OC)c(OC)c4)cc13)CCCC2`, 17.2 µM (active).
For the compound `CC(C)(C)c1ccc(C(=O)NCC(c2ccco2)S(=O)(=O)c2ccc(F)cc2)cc1` (stereo not drawn), the Potency result is “inactive”.
For the compound `CCOCCCNC(=O)c1c(NC(=O)c2nc(SC)ncc2Cl)sc2c1CCCC2`, the Potency result was “inactive”.
Take `Cc1ccccc1CNC(=O)CSc1nnc(C)c2c(C)n(-c3ccccc3)nc12`: the Potency entry is “inactive”.
As for `CCC1CCCCN1CCCNC(=O)c1cc2c(Cl)nc3ccccc3c2s1` (stereo not drawn), the Potency entry is “inactive”.
With `CCCS(=O)(=O)c1ncc(Cl)c(C(=O)Nc2scc(-c3ccccc3)c2C(=O)OCC)n1`, the Potency was 27.3 µM (active).
